17 molecules from PubChem BioAssay (NCI) can be followed below.

Structures are written as SMILES. The panel holds about 83,000 compounds, 20% with a hit somewhere; the sample as a whole holds those more often.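 Single-dose data. Exposure time 48 hours. Values below 10 considered active.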 A number with no mark means an inactive call. Activity calls are given as the source filed them.

Among the test systems are SR leukemia; RPMI-8226 leukemia; OVCAR-8 ovarian; OVCAR-5 ovarian; OVCAR-4 ovarian; SK-OV-3 ovarian; IGROV1 ovarian; HS 578T breast; NCI/ADR-RES ovarian; OVCAR-3 ovarian.
Test in all cases: NCI-60 one-dose screen, 48 h (100 = growth as untreated, 0 = no growth, -100 = all killed)
Common to all, as to conditions: 10 µM unless noted

For `COc1ccc(C2CC(c3ccccc3)=Nc3ccccc3S2)cc1` (stereo not drawn), the growth in the test on SR leukemia was 49%; with RPMI-8226 leukemia it was 82.1%; in the test with OVCAR-8 ovarian, 115%; with OVCAR-5 ovarian, 116%; in the test with OVCAR-4 ovarian, 97.2%; with SK-OV-3 ovarian, 95.3%. For the same molecule, the values for the growth with IGROV1 ovarian, in the test with HS 578T breast and with NCI/ADR-RES ovarian were 92%, 102% and 94.7%, respectively.

As for `Nc1ncnc(Nc2ccc(C(F)(F)F)cc2)n1`, the growth is 102% in the test with SR leukemia; 109% in the test with RPMI-8226 leukemia; 102% in the test on OVCAR-8 ovarian; 99.8% with OVCAR-5 ovarian; 107% in the test with OVCAR-4 ovarian; 100% in the test on SK-OV-3 ovarian. Besides, the results for the growth in the test on IGROV1 ovarian, in the test with HS 578T breast and with NCI/ADR-RES ovarian were 100%, 108% and 104%, respectively.

Take `CNc1ccccc1C(N)=O`: the growth is 109% in the test with SR leukemia; 110% in the test on RPMI-8226 leukemia; 103% with OVCAR-8 ovarian; 117% in the test with OVCAR-5 ovarian; 109% with OVCAR-4 ovarian; 107% with SK-OV-3 ovarian. Also, the growth is 100% in the test on IGROV1 ovarian, 114% with OVCAR-3 ovarian and 97.9% with NCI/ADR-RES ovarian.

In the case of `O=Cc1ccc(Cl)c(Cl)c1`, the growth was 98% in the test on SR leukemia; 105% in the test with RPMI-8226 leukemia; 101% in the test on OVCAR-8 ovarian; 99.8% in the test on OVCAR-5 ovarian; 95.8% in the test on OVCAR-4 ovarian; 112% with SK-OV-3 ovarian. Besides, the growth with IGROV1 ovarian was 83.7%; in the test with OVCAR-3 ovarian it was 116%; in the test with NCI/ADR-RES ovarian, 95.4%.

On to `O=c1cc(C(F)(F)F)[nH]c(=S)[nH]1`, for which the growth in the test with SR leukemia is 91.7%; in the test with RPMI-8226 leukemia, 111%; with OVCAR-8 ovarian, 105%; in the test with OVCAR-5 ovarian it was 102%; in the test with OVCAR-4 ovarian, 107%; in the test on SK-OV-3 ovarian, 99.9%. The growth with IGROV1 ovarian was 105%; in the test with OVCAR-3 ovarian, 120%; in the test with NCI/ADR-RES ovarian, 109%.

Turning to `COc1ccc(Br)c(C=O)c1`, the growth was 8.35% (active) in the test with SR leukemia; 22.2% with RPMI-8226 leukemia; 69.1% with OVCAR-8 ovarian; 93.1% in the test on OVCAR-5 ovarian; 88.5% with OVCAR-4 ovarian; 103% with SK-OV-3 ovarian. The growth is 92.3% in the test on IGROV1 ovarian, 74.2% in the test with OVCAR-3 ovarian and 51.6% in the test with NCI/ADR-RES ovarian.

For `CN(C)c1ccc(/C=C/C(=O)c2ccc(NC(N)=O)cc2)cc1`, the growth is 61.2% with SR leukemia; 63.8% in the test with RPMI-8226 leukemia; 94.1% in the test with OVCAR-8 ovarian; 99.8% in the test on OVCAR-5 ovarian; 94% with OVCAR-4 ovarian; 105% with SK-OV-3 ovarian. For the same molecule, the growth in the test with IGROV1 ovarian was 99.7%; in the test with OVCAR-3 ovarian, 109%; with NCI/ADR-RES ovarian, 102%.

For the molecule `CCCCCC#CC(=O)O`, the growth with SR leukemia was 97.7%; with RPMI-8226 leukemia, 99.7%; with OVCAR-8 ovarian it was 98.3%; with OVCAR-5 ovarian it was 105%; in the test on OVCAR-4 ovarian, 103%; in the test on SK-OV-3 ovarian, 102%. The growth is 100% in the test on IGROV1 ovarian, 123% in the test with OVCAR-3 ovarian and 119% in the test with NCI/ADR-RES ovarian.

Turning to `O=C(O)Cc1cccc2ccccc12`, the growth in the test on SR leukemia is 94.5%; with RPMI-8226 leukemia, 104%; in the test with OVCAR-8 ovarian it was 110%; in the test on OVCAR-5 ovarian, 102%; in the test with OVCAR-4 ovarian, 122%; in the test with SK-OV-3 ovarian it was 103%. For the same molecule, the growth in the test on IGROV1 ovarian was 112%; in the test with OVCAR-3 ovarian, 111%; with NCI/ADR-RES ovarian, 100%.

For the molecule `CCOC(=O)CSCCC#N`, the growth in the test with SR leukemia is 94.2%; in the test with RPMI-8226 leukemia it was 106%; in the test on OVCAR-8 ovarian, 96.8%; in the test on OVCAR-5 ovarian it was 85%; in the test with OVCAR-4 ovarian, 105%; in the test with SK-OV-3 ovarian it was 92.5%. The growth in the test on IGROV1 ovarian is 107%; in the test with HS 578T breast, 107%; in the test on NCI/ADR-RES ovarian, 100%.

In the case of `BrCc1cccc(C[P+](c2ccccc2)(c2ccccc2)c2ccccc2)c1`, the growth in the test with SR leukemia was 50.3%; in the test on RPMI-8226 leukemia it was 22.6%; in the test with OVCAR-8 ovarian, 29.2%; in the test on OVCAR-5 ovarian, 81.2%; in the test with OVCAR-4 ovarian, 36.8%; in the test on SK-OV-3 ovarian it was 90.2%. Further, the growth in the test on IGROV1 ovarian is 38.8%; in the test on OVCAR-3 ovarian it was 14.2%; with NCI/ADR-RES ovarian, 111%.

With `N#C/C(=C\c1ccc2c(c1)OCO2)c1ccccc1`, the growth in the test on SR leukemia is 14.2%; in the test with RPMI-8226 leukemia it was 74.8%; in the test on OVCAR-8 ovarian it was 90.1%; in the test with OVCAR-5 ovarian it was 79.6%; in the test with OVCAR-4 ovarian, 99.8%; in the test on SK-OV-3 ovarian, 87.3%. Besides, the results for the growth in the test on IGROV1 ovarian, with OVCAR-3 ovarian and with NCI/ADR-RES ovarian were 62.8%, 79.4% and 47.8%, respectively.

Regarding `COc1ccc(C(=O)C(=O)c2ccccc2)cc1`, the growth was 95.9% with SR leukemia; 103% in the test on RPMI-8226 leukemia; 105% in the test with OVCAR-8 ovarian; 101% in the test on OVCAR-5 ovarian; 100% with OVCAR-4 ovarian; 103% in the test with SK-OV-3 ovarian. In addition, the growth in the test with IGROV1 ovarian is 102%; with OVCAR-3 ovarian, 108%; in the test on NCI/ADR-RES ovarian, 104%.

In the case of `Cc1cc(CO)c(O)c(CO)c1`, the growth is 77.8% with SR leukemia; 91% in the test with RPMI-8226 leukemia; 105% in the test with OVCAR-8 ovarian; 101% with OVCAR-5 ovarian; 122% in the test with OVCAR-4 ovarian; 106% in the test with SK-OV-3 ovarian. Besides, the growth is 108% with IGROV1 ovarian, 113% in the test on OVCAR-3 ovarian and 96.1% in the test on NCI/ADR-RES ovarian.

Regarding `CC(C)C(=O)OCCOc1ccc(C(C)(C)C)cc1`, the growth in the test on SR leukemia was 98.6%; in the test on RPMI-8226 leukemia it was 97.7%; in the test on OVCAR-8 ovarian, 99.5%; with OVCAR-5 ovarian, 103%; in the test with OVCAR-4 ovarian, 98.6%; in the test with SK-OV-3 ovarian it was 108%. Moreover, the growth in the test with IGROV1 ovarian was 104%; with HS 578T breast, 93.9%; in the test with NCI/ADR-RES ovarian it was 100%.

Consider `O=C1C=CC(=O)C2=C1CCCC2`, for which the growth in the test with SR leukemia was 68.1%; in the test with RPMI-8226 leukemia, 72.4%; in the test with OVCAR-8 ovarian, 95.1%; in the test with OVCAR-5 ovarian, 108%; with OVCAR-4 ovarian it was 88%; in the test on SK-OV-3 ovarian it was 89.4%. Besides, the values for the growth with IGROV1 ovarian, in the test on OVCAR-3 ovarian and in the test with NCI/ADR-RES ovarian were 80.5%, 89% and 94.8%, respectively.

Take `Cn1c(=O)[nH]c2ccccc2c1=O`: the growth in the test with SR leukemia is 100%; in the test on RPMI-8226 leukemia, 112%; in the test on OVCAR-8 ovarian it was 103%; in the test on OVCAR-5 ovarian it was 123%; with OVCAR-4 ovarian it was 110%; in the test with SK-OV-3 ovarian, 108%. Also, the results for the growth with IGROV1 ovarian, in the test on OVCAR-3 ovarian and in the test with NCI/ADR-RES ovarian were 111%, 112% and 102%, respectively.
